The whole screen tested about 59,000 compounds, of which about 60 (0.1%) were called active. No rule for the calls is given here. The list comes from a sample in which actives are over-represented; it also holds similar structures and randomly drawn compounds.

The nature of the assay: qHTS Assay for Spectroscopic Profiling in A488 Spectral Region. As to conditions: compound autofluorescence; max dye equivalency: Compound Type: qHTS ECL - SigmaAldrich, stronger effect = higher value unless noted; outcome: dye equivalency, Compound Type: qHTS ECL - MLSMR unless noted. An excerpt:
NIH Molecular Libraries Screening Centers Network [MLSCN]
NIH Chemical Genomics Center [NCGC]
Occasionally, the artifactual effect may originate from the compounds own spectral or other biophysical properties which generally tend to track its assay concentration. Pre-screening/profiling the library with respect to the compounds spectral properties should help one exclude false positives early on. While the most informative fluorescent profiling data set is obtained by performing a full excitation and emission scan of each well by using a monochromator-based plate reader, such an approach is practical only on a very limited scale as scanning each well requires long time. An alternative approach, applied here, is to perform plate reader scans using selected excitation and emission wavelength pairs to generate a multidimensional relational database that correlates compound concentration and the respective relative fluorescence intensity at a given wavelength set. A standard curve of Alexa 488 (A488) present on each plate as six-point concentration series, was used to compute a normalized fluorescence response, termed dye-equivalent concentration, for each compound at each concentration.
NCGC Assay Protocol Summary:
100 mM Tris buffer, pH 8.0
The wells in columns 1 through 4 of a Kalypsys polypropylene 1536-well compound plate were filled with standard solutions of fluorophore corresponding to the spectral region of interest. Solutions of A488 were placed in the following wells: Y1, Z1: 3 mM, Y2, Z2: 300 uM, Y3, Z3: 30 uM, Y4, Z4: zero (DMSO), AA1, AB1: 3 uM, AA2, AB2: 900 nM, AA3, AB3: 300 nM, AA4, AB4: zero (DMSO).
Six uL of buffer were dispensed to 1536-well Greiner black plates. Compounds and dye standards (23 nL) were transferred via Kalypsys PinTool. The plates were incubated for 15 min at room temperature, and then read on ViewLux (Perkin-Elmer) High-throughput CCD imager using 480 nm and 540 nm excitation and emission filter set.
Keywords: NIH Roadmap, MLSCN, MLI, MLSMR, qHTS, NCGC, A488, A-488, Fluorescent Profiling.
Background: qHTS replaces the single test concentration by a dilution series.
Turning to `O=C(O)c1c(Br)c(Br)c(Br)c(Br)c1C1c2ccc(O)cc2Oc2cc(O)ccc21`, the max dye equivalency was 15 nM [Compound Type: qHTS ECL - NCI, stronger effect = higher value] (active).
In the case of `COc1cc(C2C(C#N)=C(N)Oc3n[nH]c(-c4ccccn4)c32)cc(OC)c1OC` (configuration not stated), the outcome was inactive.
The same measure, in the same setting: then `CC(Sc1sc(=S)sc1SC(C)C(=O)O)C(=O)O` (configuration not stated), with “inactive”.
Same read-out and setting: then `CCOc1ccc(N=NS(=O)(=O)O)cc1`, with “inactive [dye equivalency, Compound Type: qHTS ECL - NCI]”.
As to `CCC(C)(C)NC(=O)C(c1cccn1C)N(Cc1ccc(C)cc1)C(=O)Cn1nnc2ccccc21` (configuration not stated), the outcome was inactive.
The same measure, in the same setting: the same measure for `O=C1c2ccncc2C(=O)N1C1CCCCC1`: “inactive”; for `CCNC(=O)CN(c1ccc(C)cc1)S(=O)(=O)c1ccc(SC)cc1`: “inactive”; for `COC(=O)C(C)N(C#N)c1nc(C)nc(C)n1` (configuration not stated): “inactive [dye equivalency, Compound Type: qHTS ECL - DPISMR]”.
The same measure, in the same setting: the same measure for `COc1ccc(OCc2cccc(C(=O)N3CCCC3)c2)cc1`: “inactive”; for `Cc1nnc(C)n1/N=C/c1ccc(C(C)C)cc1`: “inactive”.
Same read-out and setting: then `Cc1nc2cnc(Nc3ccccc3)nc2n(Cc2ccc(F)cc2)c1=O`, with “inactive [dye equivalency, Compound Type: qHTS ECL - Pharmacopeia]”; and `c1csc(CN2CCN(Cc3cccs3)C2c2cccs2)c1`, with “inactive”.
`CC[C@H](c1ccccc1)c1cc(C(C)(C)C)cc(C(C)(C)C)c1O`: the outcome is “inactive [dye equivalency, Compound Type: qHTS ECL - NCI]”.
For the compound `Cc1ccc(C(=O)NC2CC(C)(C)NC(C)(C)C2)c(C)c1`, the outcome was inactive.
The same measure, in the same setting: then `CCN(Cc1nc2ccccc2c(=O)[nH]1)Cc1cc(=O)oc2cc(C)c(C)cc12`, with “inactive”; and `O=C(Cn1c(-c2ccccn2)nc2ccccc21)NCCN1CCOCC1`, with “inactive [dye equivalency, Compound Type: qHTS ECL - DPISMR]”.
Same read-out and setting: the same measure for `Cc1ccc(-c2nnc(SC(C)C#N)n2N)cc1` (configuration not stated): “inactive”; for `COc1ccc(-n2c(=O)c(C)nc3cnc(N4CCOCC4)nc32)cc1`: “inactive [dye equivalency, Compound Type: qHTS ECL - Pharmacopeia]”; for `Cc1cccc(N2CCN(C(c3ccccc3)c3nnnn3CC3CCCO3)CC2)c1C` (configuration not stated): “inactive”.
As to `CCOC(=O)c1cc2n(c1N)-c1ccccc1C2=O`, the max dye equivalency was 39 nM [Compound Type: qHTS ECL - DPISMR, stronger effect = higher value] (active).
On to `CCCCCN(C(=O)NC(=O)Nc1ccccc1OC)S(C)(=O)=O`, for which the outcome was inactive.
The same measure, in the same setting: the same measure for `COc1ccccc1CNc1cc(-c2ccccc2CN(C)C)ncn1`: “inactive [dye equivalency, Compound Type: qHTS ECL - Pharmacopeia]”.

(Values after PubChem BioAssay AID591 (National Center for Advancing Translational Sciences (NCATS), 2007).)
